Screens as filed in PubChem.
mIDH1 inhibitor – qHTS for Inhibitors of mutant isocitrate dehydrogenase 1 (IDH1): qHTS; actives 0.093% (n = 390,000); Potency, µM (doses to about 76.6 µM), for the others: top-dose activity change, negative = inhibition, hits mostly inhibitors; IDH1-R132H enzyme, NADPH consumption, diaphorase/resazurin fluorescence; Isocitrate dehydrogenase [NADP] cytoplasmic (Homo sapiens), O75874; AID 602179, 2012; note: potency is the fitted concentration of half-maximal effect; nearly all actives have a fitted effect of over 65% in size
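IDH1-R132H (0.5 ug/mL) preincubated 30 min with compound, then NADPH (0.016 mM) and alpha-KG (2 mM) added; 80 min at RT, pH 7.5. Remaining NADPH coupled via diaphorase/resazurin to fluorescence (540/590 nm); concentration-response curves normalized to no-enzyme control.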
Eya2 phos inh – qHTS Assay for Inhibitors of the Phosphatase Activity of Eya2; Potency, µM (top dose mostly 76.9 µM), inactives show top-dose activity, negative = inhibition, usual class: inhibitors; actives 0.006% (n = 330,000); recombinant Eya2, OMFP fluorescence dephosphorylation (OMFP is methylfluorescein phosphate); note: potency is the fitted concentration of half-maximal effect
Target sequence (O00167 whole entry, looked up): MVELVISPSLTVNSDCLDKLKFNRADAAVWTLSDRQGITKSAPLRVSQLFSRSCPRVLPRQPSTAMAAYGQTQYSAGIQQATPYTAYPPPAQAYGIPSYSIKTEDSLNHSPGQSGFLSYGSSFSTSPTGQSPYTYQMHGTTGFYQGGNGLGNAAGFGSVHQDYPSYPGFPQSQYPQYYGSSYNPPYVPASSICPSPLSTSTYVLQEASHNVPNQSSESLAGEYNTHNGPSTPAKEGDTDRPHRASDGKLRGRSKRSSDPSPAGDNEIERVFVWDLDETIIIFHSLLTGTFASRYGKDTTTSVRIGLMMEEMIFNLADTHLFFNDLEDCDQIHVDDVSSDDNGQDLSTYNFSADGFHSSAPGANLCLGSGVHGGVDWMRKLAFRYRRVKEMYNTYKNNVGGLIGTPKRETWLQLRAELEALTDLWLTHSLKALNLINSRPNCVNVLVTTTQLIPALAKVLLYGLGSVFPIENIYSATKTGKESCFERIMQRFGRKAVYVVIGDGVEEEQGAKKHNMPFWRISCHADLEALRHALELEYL
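Eya2 protein (added as 0.2 uM solution) was preincubated with compound for 10 min at ambient temperature in 50 mM HEPES pH 7.5, 50 mM NaCl, 5 uM MgCl2, 0.05% BSA, 1 mM DTT. OMFP (added at 50 uM) then reacted 10 min; fluorescence read at 485/525 nm.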
TrxR1 inh – qHTS Assay for Inhibitors of Mammalian Selenoprotein Thioredoxin Reductase 1 (TrxR1): qHTS. Potency, µM (titrated, usually from 114 µM), for inactives: at the top dose activity change, negative = inhibition, usual class: inhibitors. actives 1% (n = 390,000). recombinant rTrxR1, NADPH fluorescence consumption, selenite substrate. Thioredoxin reductase 1, cytoplasmic (Rattus norvegicus), O89049; note: potency is the fitted concentration of half-maximal effect; nearly all actives have a fitted effect of over 65% in size
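Rat TrxR1 (90 nM in the dispensed reagent) was pre-reduced with 400 uM NADPH for 5 min at room temperature, then incubated with compound for 15 min. After 400 uM selenite was added, NADPH fluorescence (Ex 340/Em 450 nm) was followed for 8 min.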
FBPA coupling cs – qHTS Assay for Inhibitors of Fructose-1,6-bisphosphate Aldolase from Giardia Lamblia: Coupling assay counterscreen; actives 0.67% (n = 290,000); coupling enzyme system counterscreen, AmpLite Red fluorescence; activity change, negative = inhibition, % at 58.2 µM, hits read low; in the data active = activity change below about -30%
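Coupling enzymes only (glyceraldehyde-3-phosphate) + compound, at 57.5 uM final, 10 min RT; add substrate/coupling/AmpLite Red mix, 20 min RT; fluorescence ex 525/em 598 nm. Actives flag coupling-system interference.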
TrxR1 substrate – qHTS Assay for Substrates of Mammalian Selenoprotein Thioredoxin Reductase 1 (TrxR1): qHTS; purified TrxR1 substrate turnover, NADPH consumption readout; actives 0.01% (n = 390,000); Potency, µM (highest dose often 114 µM), for inactives: top-dose activity change, negative = substrate turnover; Thioredoxin reductase 1, cytoplasmic (Rattus norvegicus), O89049; note: potency is the fitted concentration of half-maximal effect; nearly all actives have a fitted effect of over 50% in size
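Rat TrxR1, dispensed at 90 nM, was prereduced with 400 uM NADPH (final) for 5 min at ~22 deg C, then incubated with compound 15 min before 400 uM selenite. A first-read NADPH fluorescence drop versus no-compound background flagged substrates.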
Numbers without * were called inactive; ! = a repeat was not active; [ ] = remark or other dose. Compounds with a hit are over-represented: about 1.5% of the library has one in this group of screens. Unless noted, calls come from the whole dose curve; as a rule, active = well fitted curve in the direction sought with a large enough effect; inconclusive = small, poorly fitted or top-dose-only effect, or another doubt; inactive = no such curve, though single readings can be large; an effect the other way counts as inactive or inconclusive. % is set by controls: 0 for no effect and ±100 for the full control effect.

How did COc1ccc(CN2[C@@H](CC(=O)O)c3ccc(/C=C/C(=O)O)cc3S2(=O)=O)cc1 do in these assays?
TrxR1 inh: 5.0%; TrxR1 substrate: 3.5%

How did CCNC(=O)C/C(C)=N/NC(=O)C12CC3CC(CC(C3)C1)C2 do in these assays?
mIDH1 inhibitor: 11.5%; Eya2 phos inh: 8.9%; TrxR1 inh: 25.1µM*; FBPA coupling cs: -2.0; TrxR1 substrate: 3.5%

How did N#Cc1nc(NCCCCO)nc(Nc2ccccc2)n1 do in these assays?
FBPA coupling cs: -0.1

How did CN(C)CCCN(C(=O)c1ccc2c(c1)CCCC2)c1nc2c(F)cccc2s1 do in these assays?
mIDH1 inhibitor: 7.6%; Eya2 phos inh: -16.5%; TrxR1 inh: -15.3%; FBPA coupling cs: -37.0*; TrxR1 substrate: -0.8%

What do the screens show for `NC[C@@H](O)c1ccc(O)c(O)c1`?
FBPA coupling cs: -36.0*!

What do the screens show for `COC(=O)c1ccc(NC(=O)c2nc(S(=O)(=O)Cc3ccccc3F)ncc2Cl)cc1`?
TrxR1 inh: 8.91µM*; TrxR1 substrate: -1.1%

What do the screens show for `O=C(O)CN1C(=O)C=CC1=O`?
mIDH1 inhibitor: -2.7%

Results for Cc1ccc(-c2[nH]ncc2CNCc2ccccc2)cc1 ?
TrxR1 inh: 12.9%; TrxR1 substrate: -0.6%

Results for COc1ccc(CNc2ccccc2C(=O)NCc2ccccc2)cc1COc1ccc(NC(C)=O)cc1 ?
TrxR1 inh: 16.1%; TrxR1 substrate: 60.1%

How did O=C(CCNc1ccc(Cc2ccncc2)cc1)c1ccc([N+](=O)[O-])cc1 do in these assays?
mIDH1 inhibitor: 12.7%; Eya2 phos inh: -5.1%; TrxR1 inh: 15.8µM*; FBPA coupling cs: 0.6; TrxR1 substrate: -22.0%[57.1 µM]

What do the screens show for `COc1ccc2[nH]c(=O)c(CN(CCc3ccccc3)Cc3nnnn3CC3CCCO3)cc2c1` (centres undefined)?
mIDH1 inhibitor: 5.1%; Eya2 phos inh: 15.7%; TrxR1 inh: -36.0%; FBPA coupling cs: -40.2*; TrxR1 substrate: 41.6%

How did C=C(C)C(=O)OCCOCC do in these assays?
FBPA coupling cs: 0.8

Results for O=C(NCCNC(=O)c1ccccc1)c1ccccc1 ?
mIDH1 inhibitor: -1.5%; Eya2 phos inh: 0.9%; TrxR1 inh: 10.9%; FBPA coupling cs: 5.4; TrxR1 substrate: 4.8%

What do the screens show for `CCS(=O)(=O)c1ncc(Cl)c(C(=O)NCc2ccccc2)n1`?
TrxR1 inh: 5.62µM*; TrxR1 substrate: 4.4%

What do the screens show for `O=S(=O)(c1cccnc1)N1CCN(c2nc(-c3cccs3)nc3ccccc23)CC1`?
TrxR1 inh: 46.1%; TrxR1 substrate: 18.2%

Results for COC(=O)[C@H](COC(C)(C)C)NC(=O)O[C@@H]1C(=O)c2cc(OC)ccc2O[C@H]1c1cccc(OC)c1 ?
FBPA coupling cs: 0.2

How did O=C(OCn1ncc(Cl)c(Cl)c1=O)c1cccc(C(F)(F)F)c1 do in these assays?
mIDH1 inhibitor: -3.0%; Eya2 phos inh: -11.7%; TrxR1 inh: 15.8µM*; FBPA coupling cs: 5.6; TrxR1 substrate: 2.6%
